PNC inhibitor: perinucleolar compartment assembly inhibition | PC3M PTB-GFP, PNC prevalence imaging, 16 h; hits give low values | activity change (PNC), negative = inhibition, % at 10 µM | 3.1% of 140,000 active;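 active = readout at or below -70, meaning at least 70% loss of cells showing the perinucleolar compartment, a nuclear body marking cancer cells; inconclusive = readout between -30 and a set limit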;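 also: plate controls were DMSO wells for no effect and camptothecin positive control wells for full effect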
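Compounds are pinned in duplicate onto adhered PC3M cells stably expressing GFP-tagged PTB and incubated 16 h at 37 C. Cells are then fixed, nuclei stained with Hoechst, and PNC-positive cells counted.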
ALDH1A1 block: inhibitors of human aldehyde dehydrogenase 1A1; 7.3% of 220,000 active; Purified ALDH1A1, NADH fluorescence, propionaldehyde substrate; Potency, µM (series often up to 75.3 µM), without a hit: at the highest dose activity, negative = inhibition, usual class: inhibitors;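 also: potency is read from the fitted curve at half-maximal effect; plate controls were no enzyme wells and a reference inhibitor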
HPGD inh: blocks human HPGD enzyme activity; P15428; 4.3% of 150,000 active; purified HPGD, NADH fluorescence kinetic, PGE2 substrate; AID 894; Potency, µM, for inactives: at the top dose activity change, negative = inhibition, hits mostly inhibitors; also: potency is read from the fitted curve at half-maximal effect
Target sequence (P15428 whole entry, looked up): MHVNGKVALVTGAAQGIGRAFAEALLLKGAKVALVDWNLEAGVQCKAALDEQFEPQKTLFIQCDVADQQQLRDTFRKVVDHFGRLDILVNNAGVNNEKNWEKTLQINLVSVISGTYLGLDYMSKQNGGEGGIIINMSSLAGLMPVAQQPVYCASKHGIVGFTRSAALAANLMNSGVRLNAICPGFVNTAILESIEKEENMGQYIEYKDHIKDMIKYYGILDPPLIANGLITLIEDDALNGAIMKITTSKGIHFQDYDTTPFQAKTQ
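20 nM HPGD preincubated 15 min at room temperature with compound in 50 mM Tris-HCl pH 8, 0.01% Tween 20. Started with 1 mM NAD+ and 30 uM prostaglandin E2; NADH fluorescence (360/450 nm) read 5 times over 30-s intervals, last minus first.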
IMPase cell inh: cell-permeable inhibitors of inositol monophosphatase (IMPase). inhibition (IP1 accumulation), % at 46.1 µM. CHO-M1 cells, IP1 accumulation, HTRF TR-FRET ratio. 120,000 tested, under 10 active; active = well fitted curve in the direction sought with a large enough effect in the signal ratio, not every such curve was filed as active; inconclusive = small, poorly fitted or top-dose-only effect, or a change in a side signal; inactive = no such curve, though single readings can be large or run the other way; the % refers to the signal ratio;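 also: cells stimulated with carbachol in lithium chloride buffer; plate controls were DMSO basal wells for no effect and reference inhibitor wells for full effect; higher means more IMPase inhibition seen as more IP1 and lower FRET ratio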
Target sequence (P97697 whole entry, looked up): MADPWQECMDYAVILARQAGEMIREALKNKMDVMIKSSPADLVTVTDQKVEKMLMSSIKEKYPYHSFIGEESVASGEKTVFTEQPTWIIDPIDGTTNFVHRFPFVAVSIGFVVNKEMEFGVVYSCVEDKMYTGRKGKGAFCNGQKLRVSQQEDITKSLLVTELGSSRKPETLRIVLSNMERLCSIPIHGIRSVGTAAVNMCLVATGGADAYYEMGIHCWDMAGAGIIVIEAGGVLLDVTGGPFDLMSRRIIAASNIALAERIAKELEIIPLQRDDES
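Seeded CHO-M1 cells were dosed with compound at up to 46 uM, stimulated with carbachol for 30 min, then lysed in IP-One detection reagents. Higher IP1 lowers the TR-FRET signal.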
KinaseGlo FLuc: counter-screen: inhibitors of Kinase-Glo firefly luciferase | Q27757 | Kinase-Glo luciferase, ATP luminescence, 8 min | Potency, µM (series often up to 38.3 µM), inactives show top-dose activity change, negative = inhibition, actives largely listed as inhibitors | 0.28% of 200,000 active | AID 1379; active = well fitted inhibition curve with a large enough effect; inconclusive = small, poorly fitted or top-dose-only effect; also: potency is read from the fitted curve at half-maximal effect; nearly all actives have a fitted effect of over 60% in size
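Substrate mix (final 50 mM imidazole pH 7.2, 50 mM KCl, 7 mM MgCl2, 10 uM ATP, 0.01% Tween 20, 0.05% BSA) plus pin-tool compound, then Kinase-Glo detection mix; 8 min ambient, luminescence read.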
Lamin A splicing: modulators of lamin A splicing; Potency, µM (series often up to 46.1 µM), for the others: top-dose ratio change, negative = inhibition, usual class: inhibitors; HeLa LMNA splicing GFP/RFP minigene ratio, 48 h; 0.01% of 200,000 active; AID 1487; active = well fitted inhibition curve with a large enough effect in the signal ratio, with a control signal flat, not every such curve was filed as active; inconclusive = small, poorly fitted or top-dose-only effect, or effect the other way, or a change in a side signal; the % refers to the signal ratio; also: potency is read from the fitted curve at half-maximal effect
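S3 HeLa cells stably expressing lamin A-EGFP splicing minigene plus DsRed2, 600 cells/well, 48 h compound exposure at 37C. Laser-scanning cytometry; analysed as GFP (500-530 nm)/RFP (575-640 nm) total intensity ratio; 0.5% DMSO vehicle.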
Numbers without * were called inactive; ? = inconclusive; . = no result shown; [ ] = remark or other dose. Sampled rows, rich in hits. Any-hit rate of the full collection: about 10%. Unless noted, calls follow the shape of the dose curve; as a rule, active = well fitted inhibition curve with a large enough effect (not every such curve was filed as active); inconclusive = small, poorly fitted or top-dose-only effect, or another doubt; inactive = no such curve, though single readings can be large or run the other way. Unless noted, % is scaled to controls: 0 for no effect and ±100 for the full control effect.

SMILES	PNC inhibitor	ALDH1A1 block	HPGD inh	IMPase cell inh	KinaseGlo FLuc	Lamin A splicing
Cc1ccc(NC(c2nnc(-c3ccccc3)o2)c2ccccc2F)c(Cl)c1 (stereo not given)	.	.	.	9	.	.
N/C(Cc1ccc(Cl)cc1Cl)=N\OC(=O)c1ccc(Br)o1	.	.	.	.	.	-12%[46 µM]
Clc1cccc2sc(N3CCCCC3)nc12	-82*	-2%	?	2	-1%	23%
S=C(NCCN1CCOCC1)Nc1ccc(Nc2ccccc2)cc1	.	-1%	.	.	3%	.
O=C(CN1CCN(c2ccccn2)CC1)Nc1ccccc1	-20	-5%	-20%	2	-6%	11%
Cc1ccc(Cn2nnc3c(=O)[nH]c(C4CCN(C(=O)Cc5cccs5)CC4)nc32)cc1	28	-4%	?	13	-7%	15%
Cc1ccccc1-c1cnn(-c2cccc([N+](=O)[O-])c2)c1N	.	-2%	.	.	3%	.
NC(=O)CC[C@H](NC(=O)c1ccc(F)cc1)C(=O)OCC(=O)Nc1c(F)c(F)c(F)c(F)c1F	-92*	14%	-7%	.	-3%	0%
Cc1ccc(C)c(NC(=O)CN(C)C(=O)[C@@H](NC(=O)c2ccc(C(C)(C)C)cc2)C(C)C)c1	-98*	-6%	-6%	-3	2%	-6%
O=C(CC(c1ccccc1)c1ccco1)N1CCOCC1 (stereo not given)	-3	40µM*	18µM*	7	-3%	0%
Cc1cc2occ(CC(=O)NC3CCCc4ccccc43)c2cc1C (stereo not given)	26	2.2µM*	-9%	.	1%	-19%
Nc1ccc(C(=O)OCc2ccncc2)cc1[N+](=O)[O-]	.	3%	.	.	0%	-4%[46 µM]
COc1ccccc1CN=Cc1[nH]c2ccc(Br)c(Cl)c2c1O	19	0.79µM*	13µM*	?	-7%	-10%
COC(=O)c1ccc(C#CC(NP(=O)(c2ccccc2)c2ccccc2)c2ccccc2)cc1 (stereo not given)	.	?	25µM*	.	-9%	.
O=C(CN1C(=O)c2cccnc2Sc2ccccc21)Nc1cc(F)ccc1F	.	.	.	.	.	-7%[46 µM]
N#Cc1nc(-c2ccco2)oc1NCc1ccc(F)cc1	-82*	?	?	0	-4%	-7%
Cc1c(Cl)cccc1Nc1ccccc1C(=O)O	.	12%	14µM*	-3[20.6 µM]	1%	?
CC(=O)Nc1ccc2c(c1)nc(CCN1CCC(C)CC1)n2C	-101*	?	-9%	10	0%	-13%
CCOc1ccc2c(ccc(/C=C\c3cc(C)c4cccnc4c3O)[n+]2C)c1	.	2%[13.5 µM]	-15%	.	-6%[7.66 µM]	.
c1csc(-c2cn3ccc4ccccc4c3n2)c1	.	5µM*	.	.	-10%	.
O=C(CC1Sc2ncnn2C1=O)Nc1ccccc1 (stereo not given)	-3	2µM*	16µM*	-3	4%	-8%
Cc1cc(C)nc(SCNC(=O)c2ccccc2)n1	-9	-8%	14µM*	-7	1%	-3%
COc1cccc2c1Oc1ncccc1N(C(=O)Nc1ccc(F)c(Cl)c1)C2	.	.	.	.	.	-8%[46 µM]
CCOc1ccc(S(=O)(=O)NC2CCCCCC2)cc1	.	?	.	.	-1%	?
CCOC(=O)CCSc1nc(C)c2cc(C)ccc2n1	?	4%	20µM*	-2	-2%	1%
CCOC(=O)c1ccc(NC(=O)C(Cc2ccccc2)NS(=O)(=O)c2ccc(Br)s2)cc1 (stereo not given)	.	.	.	-2	.	.
CCn1cc(C(=O)OCC(=O)Nc2cccc(S(=O)(=O)N3CCOCC3)c2)c(=O)c2ccc(C)nc21	16	?	-7%	7	2%	7%
Cc1ccccc1C(=O)Nc1cccc(NC(=O)c2ccc(C(C)(C)C)cc2)c1	.	.	.	-2	.	.
Cc1nn(-c2ccc(N3CCOCC3)nn2)c(C)c1CCC(=O)NCc1ccc(OC(C)C)cc1	.	.	.	.	.	-1%[46 µM]
